From PubChem BioAssay (NCATS)
Records with an inconclusive call do not appear. Values without a mark were called inactive. The source made the active and inactive calls. Calls come from the whole dose curve; tested in HEK293 reporter line.

Experiment: qHTS for Inhibitors of the Functional Ribonucleoprotein Complex (vRNP) of Lassa (LASV) Arenavirus: Viability assay - alamar blue signal for LASV Primary Screen (AID 1347083); note: nearly all actives have a fitted effect of over 80% in size
Conditions: cell viability, alamar blue fluorescence (LASV minigenome counter-screen); series mostly up to 57.5 µM; activity change, negative = reduced viability: at the top concentration
% is set by controls: 0 for no effect and ±100 for the full control effect; potency is the fitted concentration of half-maximal effect.

| SMILES | Potency | activity change, negative = reduced viability |
| --- | --- | --- |
| O=C(O)C[C@H](O)C[C@H](O)C=Cc1c(C2CC2)nc2ccccc2c1-c1ccc(F)cc1 | 24.3 µM (active) | – |
| COC(=O)c1ccc2c(c1)C(NC(C)=O)CCc1cc(OC)c(OC)c(OC)c1-2 (centres undefined) | – | -106% |
| O=C(O)CCNc1cc(N2CCc3ccccc3CC2)nc(-c2ccccn2)n1 | – | -7.86% |
| Oc1ccc(C2CCN(c3ccnc4ccccc34)CC2)cc1O | 6.85 µM (active) | – |
| CCCCCC(=O)N[C@@H](c1ccccc1)[C@@H](O)C(=O)O[C@H]1C[C@@]2(O)[C@@H](OC(=O)c3ccccc3)C3[C@](C)(C(=O)[C@H](O)C(=C1C)C2(C)C)[C@@H](OC1OCC(O)C(O)C1O)C[C@H]1OC[C@@]31OC(C)=O (some centres undefined) | – | -74.3% |
| C[C@H]([C@@H](O)[C@@H](O)[C@@H](C)C(C)(C)C)[C@H]1CC[C@H]2C3CC[C@H]4C[C@H](OS(=O)(=O)O)[C@@H](OS(=O)(=O)O)C[C@]4(C)[C@H]3CC[C@]12C (some centres undefined) | – | 12.7% |
| O=C1NC(=O)C(=Cc2ccc3c(c2)OC(F)(F)O3)S1 | – | -38.9% |
| CON=C(C(=O)N[C@@H]1C(=O)N2C(C(=O)O)=C(CSC(=O)c3ccco3)CS[C@H]12)c1csc(N)n1 | – | -3.48% |
| CNC(=O)Nc1ccc(Cl)c(Cl)c1 | – | 0.969% [at 115 µM] |
| CCCCCOC(=O)Nc1nc(=O)n([C@@H]2O[C@H](C)[C@@H](O)C2O)cc1F (some centres undefined) | – | -27.9% |
| COc1cc(/C=C/C(=O)c2ccc(O)cc2O)ccc1O | – | 2.93% |
| CC(=O)O[C@@]12CO[C@@H]1C[C@H](OC1OCC(O)C(O)C1O)[C@@]1(C)C(=O)[C@H](O)C3=C(C)[C@@H](OC(=O)[C@H](O)[C@@H](NC(=O)c4ccccc4)c4ccccc4)C[C@@](O)([C@@H](OC(=O)c4ccccc4)C12)C3(C)C (some centres undefined) | 20 µM (active) | – |
| O=c1ccn([C@@H]2O[C@H](COP(=O)(O)O)[C@@H](O)[C@H]2O)c(=O)[nH]1 | – | -14.5% |
| COc1ccnc2[nH]cc(C(=O)C(=O)N3CCN(C(=O)c4ccccc4)C[C@@H]3C)c12 | – | -30.2% |
| O=C(/C=C/c1ccc(O)c(O)c1)c1ccc(O[C@@H]2O[C@H](CO)[C@@H](O)[C@H](O)[C@H]2O)c(O)c1O | – | -38.3% |
| CC(C)c1c(C(=O)Nc2ccccc2)c(-c2ccccc2)c(-c2ccc(F)cc2)n1CC[C@H](O)C[C@@H](O)CC(=O)O | – | -26.8% |
| Cc1cnn(C)c1C(=O)Nc1cc(Nc2ccc3c(C=Cc4ccccn4)n[nH]c3c2)ccc1F | 19.3 µM (active) | – |
| COc1ccc(C2CC(=O)c3c(O)cc(O)cc3O2)cc1O (centres undefined) | – | -0.227% |
| COC(=O)C1C2CC3c4[nH]c5cc(OC)ccc5c4CCN3CC2CC(O)C1OC (centres undefined) | – | 9.65% |
